This is part of a sample that, as a whole, favours compounds with a hit. Of some 83,000 tested, about 20% had one in any assay.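 48-hour exposure, single concentration, 96-well plates; percent growth endpoint where 0 means no net growth. Active: below 10.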 Calls of active or inactive are those of the source.

For this experiment, the system named is LOX IMVI melanoma. In words: NCI-60 one-dose screen, 48 h (100 = growth as untreated, 0 = no growth, -100 = all killed). To be noted: 10 µM unless noted.
Consider `Cn1ccnc1C(=O)/C=C/c1ccc(CC(=O)Nc2ccccc2)cc1`, for which the growth was 8.77% (active). Turning to `Cc1ccc2oc(=O)cc(C3c4ccc([nH]4)C(c4cc(=O)oc5ccc(C)cc45)c4ccc([nH]4)C(c4cc(=O)oc5ccc(C)cc45)c4ccc([nH]4)C(c4cc(=O)oc5ccc(C)cc45)c4ccc3[nH]4)c2c1` (centres undefined), the growth was -70.6% (active). The value for `CC(C)(C)CC(C)(C)c1ccc(OCCOCC[N+](C)(C)Cc2ccccc2)cc1` was -29.4% (active); that for `CN1CCN(CCCOc2cccc3nc(Nc4cc(Cl)cc(Cl)c4)ccc23)CC1` was -92.9% (active). As to `CC(C)C[C@@H](NC(=O)[C@@H](Cc1ccccc1)NC(=O)c1cnccn1)B1Oc2ccc(C[C@H](NC(=O)[C@H](Cc3ccc4c(c3)OB([C@@H](CC(C)C)NC(=O)[C@@H](Cc3ccccc3)NC(=O)c3cnccn3)O4)NC(=O)[C@@H](N)CC3CCC4OB([C@@H](CC(C)C)NC(=O)[C@@H](CC5CCCCC5)NC(=O)C5CNCCN5)OC4C3)C(=O)NCCCC[C@@H]3NC(=O)[C@@H](Cc4ccccc4)NC(=O)[C@H](CC(=O)O)NC(=O)CNC(=O)[C@H](CCCNC(=N)N)NC3=O)cc2O1` (some centres undefined), the growth was -87.9% (active). For the compound `CCN(CC)c1ccc(/C=N\NC(=O)/C=C/C=C/c2ccc3c(c2)OCO3)c(O)c1`, the growth is 18.2% (inactive). The result for `O=S(=O)(Nc1ccc(NS(=O)(=O)c2ccccc2)c(Cl)c1)c1ccccc1` reads 106% (inactive); that for `COc1ccc(/C=C/c2nc3ccccc3nc2/C=C/c2ccc(OC)cc2)cc1`, 102% (inactive); that for `COc1ccc(/C=C/C(=O)c2cc(O)ccc2O)cc1`, 103% (inactive).

These data come from PubChem BioAssay (NCI).
